A number with no mark means an inactive call. The rule behind the calls is not given here.
B1: d4r2_design_ppi_152_dldesign_0_cycle0_af2pred (protein)
chain: AAAAAEAEKAAAAATQKAEELAEKRGEEHGAEVGLKKYLENPEEAKKMGKEIYELGLKKYKELKKKEEEEK
B2: d4r2_design_ppi_159_dldesign_0_cycle1_af2pred (protein)
chain: ELEEEAKKAKEVAEKLKKFNLESRLEADEIEAKSKAALREGKENNEEAKKEGLKKVKEQLKKAEELLKKL
B3: d4r2_design_ppi_171_dldesign_0_cycle1_af2pred (protein)
chain: ANEAEAEKYYAEGEQKMILGDTAYEMGKKKGPIFYKIAAEEYKEAAELYKEAAKLASPEKAKEYKEKAKEAEEKSKEAKKKGEE
B4: d4r2_design_ppi_190_dldesign_0_cycle1_af2pred (protein)
chain: MEVEKTAKEAVEAVKAKSPKAAPKMEEAKKAAIEAAKLGKKEEALELLTKAKKAAEAGNVAEAIAYANEAIWLGEKLKK
B5: d4r2_design_ppi_226_dldesign_0_cycle0_af2pred (protein)
chain: SELEEEAKKVAEEARELAKEAEEAAEKILKEKNNLKEAGTLYAQSAQAKQAAEAVELNPEKAEEARERLKKAKERMKEAVKKAE
B6: d4r2_design_ppi_226_dldesign_0_cycle1_af2pred (protein)
chain: MELEKKAKEVAKEAKEKAEEAEKAAEEILKKKKAIKEAGTLYSASERFKQVAEAAELDPSKAEEGRKVMERLKERAEKAVKEAE
B7: d4r2_design_ppi_271_dldesign_0_cycle0_af2pred (protein)
chain: MTKEELEKLKKEVEEAEKLAQEVLKIDKESGEEILKLVTKAKGYAEFAEDALELGSQKAAESFAKKAKEYVKKAEKLAKETLAKAA
B8: d4r2_design_ppi_295_dldesign_0_cycle1_af2pred (protein)
chain: MAEEAAKAVKNRAERLAKEFPEAAPVMKAVAEEAKKKLEEAKGKSPTEIANVAQDYQAEATAKYAEVKRETEKKLAA
B9: d4r2_design_ppi_310_dldesign_0_cycle1_af2pred (protein)
chain: AVEKALKIIEETEKEAKEAFEKNPETGLAIAKATYRTAEHLGSKLNKEDAEKLKKKGKEYLEEFEKRYKEKKKELEE
B10: d4r2_design_ppi_319_dldesign_0_cycle0_af2pred (protein)
chain: EEEEKESERLAEEARRAAEEARRRIREAAERSAEAAREALEEARRRMEELIKEAKKHKKAYAVAAGEAERVLHFGEAALARREAAE
B11: d4r2_design_ppi_327_dldesign_0_cycle0_af2pred (protein)
chain: SQEVIQAKGKIQAAKEQAEAMKEAIEKKPKSPEELERALERLKRLEEEAKEAAKKAGEEVKEEYEEAKKAIEEAKKAAEENRK
B12: d4r2_design_ppi_327_dldesign_0_cycle1_af2pred (protein)
chain: DETVIQAKATIESAKERAEHIKKAIKEKPKTKEELKKAKKILEELEKKAEEAYKKAGEAVKEEYEKAKKAIKEAKKEAEKNLK
B13: d4r2_design_ppi_335_dldesign_0_cycle0_af2pred (protein)
chain: SKVTEDQDKIIELSNKAVEKAEKALEAAKKDKEEAKKYLEEAEKLVEEAEKLAKESGSKAGRAIARNTKEYLEKKKKEIEELL
B14: d4r2_design_ppi_335_dldesign_0_cycle1_af2pred (protein)
chain: GAVTEALDKVLELSEKAIELAEKALKAAKEDKEEAKKYLEKAREKVKEAEKLAKESGSKAGKSIARNTKEYVEKKEKEIKEII
B15: d4r2_design_ppi_339_dldesign_0_cycle1_af2pred (protein)
chain: GESTEKAKKIYEEIKKKAEEYKKKAKEAAELLVEKGEEGGKKLKEIEEEAAKELPEVSFQVKAYINTLKEEAEKRRKEKEA
B16: d4r2_design_ppi_363_dldesign_0_cycle0_af2pred (protein)
chain: SLEEAKKSQEELQKKSTEKWLETQIKEAEKKAKEFKSLGEEAKKKAEEILKEVEKAKASTPEEGLEHAAKAAKIIEEAEKKL
B17: d4r2_design_ppi_363_dldesign_0_cycle1_af2pred (protein)
chain: GLAEAEKKQKELEEKSTKEYIEKVIKESKKKAKELKKKGEEAKKYAEKIEAEVEKAEKATLDEAIEYTSKARKLVEEAEKKL
B18: d4r2_design_ppi_378_dldesign_0_cycle0_af2pred (protein)
chain: MEEERQKKAEEELKKAKEAVEEGIKYAKEGNIMEANAKLSEARVHAEKAKKLDPETGKEIEKLVEEARKKIKEIAEK
B19: d4r2_design_ppi_407_dldesign_0_cycle0_af2pred (protein)
chain: MEEKKNKAKQFAFSEFMKAAAAAPPELRPKIEEAMDKTLEALDESFDKAIKVAEEVAKLPIAKKYAEKAKKFIEEQKK

Target: VTCN1, Q7Z7D3
Sequence (Q7Z7D3 whole entry): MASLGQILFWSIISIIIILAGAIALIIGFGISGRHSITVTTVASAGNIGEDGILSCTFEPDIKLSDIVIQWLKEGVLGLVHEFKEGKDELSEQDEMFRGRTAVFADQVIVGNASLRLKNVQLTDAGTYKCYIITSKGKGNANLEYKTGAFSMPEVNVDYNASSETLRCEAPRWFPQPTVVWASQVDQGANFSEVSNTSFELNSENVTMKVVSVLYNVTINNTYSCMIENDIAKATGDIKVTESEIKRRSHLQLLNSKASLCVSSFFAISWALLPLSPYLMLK

Binder	binding in a display sort
B1	not found
B2	not found
B3	not found
B4	not found
B5	not found
B6	not found
B7	not found
B8	not found
B9	not found
B10	not found
B11	not found
B12	not found
B13	not found
B14	not found
B15	not found
B16	not found
B17	not found
B18	not found
B19	not found

From paper PMC13494018
